Rab9 prom act: qHTS Assay for Rab9 Promoter Activators; AID 485297, 2010; Potency, µM (top dose mostly 9.22 µM), for inactives: at the highest dose activation, negative = inhibition, actives largely listed as activators; hit rate 2.8% among 320,000; Huh7 Rab9 promoter-luciferase reporter, luminescence, 24 h; further: % of control where 0% means no effect; nearly all actives have a fitted effect of over 60% in size
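Using Huh7 cells stably transfected with Rab9 promoter–luciferase, compounds were incubated 24 h at 37 °C, 5% CO2; luciferase luminescence was read 10 min after reagent addition.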
ELG1 genotox: qHTS screen for small molecules that induce genotoxicity in human embryonic kidney (HEK293T) cells expressing luciferase-tagged ELG1; HEK293T ELG1-luciferase reporter, luminescence, 16 h; Potency, µM (top dose mostly 46 µM), for inactives: top-dose activity change, positive = activation, actives largely listed as activators; hit rate 1.3% among 330,000; further: % of control where 0% means no effect; nearly all actives have a fitted effect of over 60% in size
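Screening used a luciferase reporter fused to human ELG1 in HEK293T cells. Luminescence was read on a CCD plate imager after 16 hr exposure and 30 min ONE-Glo incubation.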
NPC1 promoter act: qHTS Assay for NPC1 Promoter Activators | Potency, µM (doses to about 9.22 µM), for the others: at the highest dose activation, most hits filed as activators | hit rate 2.4% among 320,000 | Huh7 NPC1 promoter luciferase reporter, 24 h; further: % of control where 0% means no effect; nearly all actives have a fitted effect of over 60% in size
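Compounds in DMSO were transferred onto Huh7 NPC1-luciferase reporter cells pre-incubated 2 h; after 24 h at 37 °C, Amplite reagent was dispensed and luminescence recorded 10 min later.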
SMN2 splice enh: qHTS Assay for Enhancers of SMN2 Splice Variant Expression | hit rate 2.8% among 210,000 | Potency, µM (highest dose often 46.1 µM), for the others: at the top dose activity change, positive = activation, most hits filed as activators | HEK293 SMN2-luciferase splicing reporter, luminescence, 30-36 h; further: % of control where 0% means no effect; nearly all actives have a fitted effect of over 55% in size
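qHTS luciferase splicing reporter: luminescence rises when SMN2 exon 7 is included in transfected HEK293 cells. Compound exposure lasted 30-36 h at 37C, with 4.5 mM final sodium butyrate as control, followed by a ONE-Glo read.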
FLuc counter: qHTS profiling assay for firefly luciferase inhibitor/activator using purifed enzyme and Km concentrations of substrates (counterscreen for miR-21 project). Luciferin 4-monooxygenase (Photinus pyralis), P08659. purified FLuc, Km substrates, luminescence inhibition. Potency, µM (top dose mostly 57.5 µM), without a hit: at the highest dose activity change, negative = inhibition, actives largely listed as inhibitors. hit rate 6.9% among 360,000. AID 588342, 2011;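 further: plate controls were vehicle for no effect and reference inhibitor for full effect; nearly all actives have a fitted effect of over 55% in size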
Target sequence (P08659 whole entry, looked up): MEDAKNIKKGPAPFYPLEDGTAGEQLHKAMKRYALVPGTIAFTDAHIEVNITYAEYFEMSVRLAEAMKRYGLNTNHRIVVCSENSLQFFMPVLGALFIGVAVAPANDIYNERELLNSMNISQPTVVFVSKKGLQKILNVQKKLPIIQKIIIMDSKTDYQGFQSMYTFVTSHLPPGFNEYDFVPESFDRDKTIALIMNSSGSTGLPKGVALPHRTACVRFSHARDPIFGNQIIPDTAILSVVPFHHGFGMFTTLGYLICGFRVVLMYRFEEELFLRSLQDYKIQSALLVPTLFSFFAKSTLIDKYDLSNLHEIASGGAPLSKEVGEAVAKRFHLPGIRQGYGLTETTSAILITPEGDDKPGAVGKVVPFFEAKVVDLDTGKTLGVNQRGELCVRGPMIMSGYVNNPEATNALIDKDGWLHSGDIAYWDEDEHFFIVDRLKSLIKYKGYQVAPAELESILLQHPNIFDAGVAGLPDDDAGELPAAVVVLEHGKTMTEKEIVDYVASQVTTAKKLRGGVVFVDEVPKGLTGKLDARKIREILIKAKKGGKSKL
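Purified P. pyralis luciferase (10nM final) with 10uM D-luciferin and 10uM ATP (Km levels) in 50mM Tris acetate pH 7.5, 10mM Mg acetate, 0.01% Tween-20, 0.05% BSA; qHTS 6-point titration, ~60 µM downward; luminescence read.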
Luc counter: Counterscreen for Luciferase (Kinase-Glo TM) Inhibition | Kinase-Glo luciferase, ATP luminescence, 8 min | Potency, µM (doses to about 38.3 µM), for the others: top-dose activity change, negative = inhibition, usual class: inhibitors | hit rate 0.28% among 200,000; further: on the % scale 0 is the no-effect control and ±100 the full control effect; nearly all actives have a fitted effect of over 60% in size
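Recombinant Kinase-Glo luciferase, 10 uM ATP (linear range), luciferin; imidazole pH 7.2 / KCl / MgCl2 / Tween / BSA buffer; 8 min RT; luminescence.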
* marks the source's active call; other numbers are inactive results; ? = inconclusive; nt = no result given; [ ] = dose if it differs, or a comment. In the library only some 7.3% were active in any assay of this set; here they are far more common. The call rests on the fitted dose curve; in most records, active means well fitted curve in the direction sought with a large enough effect; inconclusive means small, poorly fitted or top-dose-only effect, or another doubt; inactive means no such curve, though single readings can be large; an effect the other way counts as inactive or inconclusive. Potency means the concentration at half of the fitted maximal effect.

SMILES	Rab9 prom act	ELG1 genotox	NPC1 promoter act	SMN2 splice enh	FLuc counter	Luc counter
Nc1nnc(-c2cc3ccccc3oc2=O)s1	1.6µM*	?	?	18µM*	?	-9%
Cc1ccc(Nc2nnc(SCC(=O)Nc3cccnc3Cl)s2)cc1C	-9%	6%	-4%	18%	1.1µM*	-10%
CC(=O)c1ccc(NC(=S)NCCc2cccc(Cl)c2)cc1	2.8µM*	?	?	13µM*	-22%	4%
O=C(Nc1ccncc1)c1cccc(S(=O)(=O)N2CCN(c3ccc(F)cc3)CC2)c1	-20%	-6%	-11%	nt	1%	nt
Cc1ccc(-n2c(N)c(-c3nc4ccccc4n3C)sc2=S)cc1	28%	-1%	?	-21%	-2%	-5%
Cc1c(C)n(Cc2ccccc2)c2ccc(C(=O)OCCN(C)C)cc12	-12%	1%	1%	nt	21µM*	0%
Cn1cnc2cc(NC(=O)c3cccs3)ccc21	2.8µM*	?	?	nt	17µM*	-15%
COc1ccc(CCN2C(=O)NC(NS(=O)(=O)c3ccc(N)cc3)(C(F)(F)F)C2=O)cc1OC (stereo not drawn)	-5%	5%	-1%	-11%	0%	3%
COc1ccc(Nc2nc(CC(C)=O)ns2)cc1	3.2µM*	?	?	14µM*	?	2%
Cn1nnnc1SCc1ccc(C(=O)Nc2ccc(Br)cc2)cc1	?	?	?	-2%	6µM*	-5%
CCc1ccc(C(=O)N/N=C/c2ccncc2)s1	?	?	18%	nt	12µM*	nt
CC(C)CN(C)C(=O)CCc1nnc(Cc2cccc(C(F)(F)F)c2)o1	2.8µM*	?	?	nt	24µM*	0%
O=C(N1CCCCC1)C1(c2ccccc2)CCOCC1	-4%	0%	5%	11%	6%	3%
Cc1ccc(C(=O)N2CCN(c3ccccc3)CC2)cc1NC(=O)c1nsc2ccccc12	nt	nt	nt	nt	-4%	nt
Cc1noc(/C=C/NCc2cccnc2)c1S(=O)(=O)N(C)CC(=O)N1CCc2ccccc21	0%	2%	0%	-7%	0%	1%
Cc1ccc(NC(=S)NCCC2=CCCCC2)cc1	3.5µM*	17%	?	20µM*	?	-2%
Cc1ccc(C)c(NC(=O)C2CC3CCC2C3)c1 (stereo not drawn)	10%	5%	12%	nt	?	nt
Cc1ccc(C(=O)CC(=O)c2ccc(C(C)(C)C)cc2)cc1	?	6%	?	nt	9.5µM*	2%
CCOc1ccccc1/C=C/C(=O)c1ccc(Cl)cc1	11%	10%	17%	-58%	?	5%
CC(=O)c1ccc(-c2ccc(/C=C(/Sc3n[nH]c(C)n3)C(=O)O)o2)cc1	2%	1%	-3%	nt	6µM*	nt
Nc1cccc(C(=O)OCC(=O)c2ccccc2)c1	3.5µM*	?	3.2µM*	10µM*	1.3µM*	-17%
O=C(Nc1cccc(C(=O)O)c1)Nc1ccccc1Cl	0.1µM*	-10%	0.5µM*	13µM*	0.21µM*	-9%
O=C(Cc1ccccc1)Nc1ccc(SC(F)F)cc1	3.2µM*	12%	4µM*	11µM*	17µM*	-2%
COc1cc(OC)c2c(-c3cccc(/C=C/c4ccc(F)cc4)c3)cc(=O)oc2c1	nt	?	nt	nt	nt	2%[39.9 µM]
Fc1ccccc1/C=C/c1ccc2ccccc2n1	2.2µM*	0.33µM*	4µM*	0.89µM*	0.15µM*	?
SMILES	Rab9 prom act	ELG1 genotox	NPC1 promoter act	SMN2 splice enh	FLuc counter	Luc counter
CCOC(=O)COc1ccccc1C1Nc2ccccc2C(=O)N1c1cccc(Cl)c1 (stereo not drawn)	2.8µM*	?	?	20µM*	-14%	0%
Cn1c2ccccc2c2cc(/C=N/NC(=O)c3ccc(N)cc3)ccc21	12%	-14%	-2%	nt	11µM*	nt
COc1cccc(N2CCN(C(=O)c3cccc(NC(=O)c4nsc5ccccc45)c3)CC2)c1	nt	nt	nt	nt	1.9µM*	nt
Cc1occc1-c1nnc(SCc2cc(=O)n3cc(Br)ccc3n2)n1C	-1%	-3%	-6%	-2%	1%	-1%
COc1ccc(Oc2nnc(C)c3ccccc23)cc1	4µM*	?	2.5µM*	?	12µM*	14%
CCOc1ccc(OCC)c(S(=O)(=O)n2ccnc2C)c1	3%	-19%	-2%	nt	3%	nt
Oc1c(C=Nc2ccccc2)sc2ccccc12	-4%	2%	-4%	nt	3%	2%
O=c1c2sc(-c3ccccc3)cc2nc2n1CCC2	0.45µM*	?	0.56µM*	2.2µM*	1.3µM*	?
COc1cccc(/C=N/n2cnc3ccccc32)c1OC	2.2µM*	2.6µM*	2.5µM*	?	4.8µM*	-3%
CN(C)c1ccc(NC(=S)NC(=O)/C=C/c2ccc(Cl)cc2)cc1	21%	11%	16%	44%	4.8µM*	2%
Cc1cccc2sc(NC(=O)C3CCCO3)nc12 (stereo not drawn)	?	?	?	20µM*	?	-6%
N#Cc1ccsc1NC(=O)CCc1ccccc1	?	?	0%	13µM*	15µM*	-15%
COc1ccc2nc(SCC(=O)N3CCCCC3)c(C#N)cc2c1	-3%	1%	-2%	nt	-2%	-1%
Cc1cc(O)c(C(=O)Nc2cccc(Cl)c2)c(=O)n1C	2.5µM*	10µM*	2.2µM*	nt	3.4µM*	nt
O=C(COc1ccc(Cl)cc1)NCc1ccccc1	1%	-2%	2%	nt	-1%	nt
CC(=O)c1ccccc1NC(=O)COc1ccc(N(C)S(=O)(=O)c2ccc(C)c(C)c2)cc1	-3%	0%	-1%	nt	1%	nt
CCOC(=O)c1c(C)n(C)c2ccc(O)c(CN(C)C)c12	9%	-3%	-2%	-1%	0%	-2%
O=C(O)c1ccc(N2C(=O)CC(N3CCN(c4ccc(Cl)cc4)CC3)C2=O)cc1 (stereo not drawn)	0%	-4%	0%	nt	1%	nt
COc1ccc(-c2cc(C(=O)N3CCN(c4ccccn4)CC3)c3ccccc3n2)cc1	2.8µM*	-1%	?	nt	0.67µM*	nt
Cc1nc2cc(-c3ccccc3)ccc2o1	2%	7%	8%	-12%	12µM*	-8%
CN(Cc1ccon1)C(=O)c1ccc2nc(Cc3cccc(Cl)c3)oc2c1	-8%	0%	6%	nt	4%	nt
CCN(CC)Cc1c(O)ccc2c(=O)c(-c3ccc4c(c3)OCCO4)coc12	-10%	4%	2%	-6%	2%	-3%

Compound activity: PubChem, National Center for Advancing Translational Sciences (NCATS)
